Bioassay records: PubChem BioAssay, several laboratories
Beta apoptosis – blocks beta cell apoptosis; INS-1E cytokine-induced death, ATP luminescence, 48 h; percent of positive-control rescue, neutral wells zero; protection from apoptosis, % (no concentration beside the values); 0.8% of 300,000 active; AID 435005;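 active = Every replicate reaches about 75%, or at least half do and their mean reaches it too, limit read from the data; inconclusive = At least half of replicates reach the limit but their mean does not; inactive = Under half of replicates reach the limit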;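 also: 0% = cytokine-treated negative control wells and 100% = positive control rescue; higher means more ATP so stronger rescue from cytokine killing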
SKKanGAS inh – SKKanGAS growth inhibition; S. pyogenes SKKanGAS, kanamycin growth, BacTiter-Glo, 6 h; inhibition, % at 7.5 µM; 1.3% of 300,000 active; AID 1662;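 active = mean replicate score, as percent of positive control median, at least 50; inconclusive = mean below 50 but one replicate at or above 50; inactive = mean and every replicate below 50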;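 also: strain carries kanamycin resistance gene driven by streptokinase promoter and grows in 40 µg/ml kanamycin; loss of luminescence reflects streptokinase promoter inhibition or plain growth inhibition; 0% = median of DMSO wells and 100% = positive control at its reference dose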
Mdm2-MdmX inh – human Mdm2/MdmX binding inhibition; SaOS-2 split-luciferase Mdm2/MdmX complementation, luminescence; inhibition, % at 8 µM; 3% of 330,000 active; AID 485346;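 active = inhibition of at least 50% at 8 µM in the primary screen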
Target sequence (O15151 whole entry, looked up): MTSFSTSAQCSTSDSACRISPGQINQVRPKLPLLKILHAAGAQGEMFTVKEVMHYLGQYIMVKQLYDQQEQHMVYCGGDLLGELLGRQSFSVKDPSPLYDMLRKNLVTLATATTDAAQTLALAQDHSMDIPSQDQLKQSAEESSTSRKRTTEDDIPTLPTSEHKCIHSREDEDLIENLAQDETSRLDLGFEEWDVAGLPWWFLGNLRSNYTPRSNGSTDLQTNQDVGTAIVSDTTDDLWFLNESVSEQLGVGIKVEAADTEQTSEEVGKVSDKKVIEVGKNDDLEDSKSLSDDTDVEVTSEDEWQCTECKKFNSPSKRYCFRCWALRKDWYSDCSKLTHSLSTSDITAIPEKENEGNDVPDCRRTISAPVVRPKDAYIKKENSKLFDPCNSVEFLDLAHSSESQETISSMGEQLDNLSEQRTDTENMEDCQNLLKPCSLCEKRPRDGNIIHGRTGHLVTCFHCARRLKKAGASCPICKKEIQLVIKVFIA
Target sequence (Q00987 whole entry, looked up): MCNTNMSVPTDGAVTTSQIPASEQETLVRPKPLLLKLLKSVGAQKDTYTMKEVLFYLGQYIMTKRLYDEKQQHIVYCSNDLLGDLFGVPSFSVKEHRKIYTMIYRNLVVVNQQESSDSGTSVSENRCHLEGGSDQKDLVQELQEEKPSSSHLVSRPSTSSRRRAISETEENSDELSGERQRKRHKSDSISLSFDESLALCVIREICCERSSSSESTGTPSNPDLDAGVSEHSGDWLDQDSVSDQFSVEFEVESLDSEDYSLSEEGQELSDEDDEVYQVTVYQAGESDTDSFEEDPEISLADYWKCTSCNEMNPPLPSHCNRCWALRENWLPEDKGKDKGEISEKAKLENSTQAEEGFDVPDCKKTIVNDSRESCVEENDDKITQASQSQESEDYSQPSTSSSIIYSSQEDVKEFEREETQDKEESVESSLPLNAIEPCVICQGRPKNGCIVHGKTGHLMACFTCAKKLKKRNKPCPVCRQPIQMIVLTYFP
CSC inhib – blocks cancer stem cells; cancer stem cell-like cells viability, luminescence; inhibition, % at 7.5 µM; 1.1% of 300,000 active; in the data active = inhibition above about 75%; inconclusive = no clear call, values can overlap the other calls; tested in HMLE shEcad cells
Calb FLC – C. albicans growth modulation with fluconazole | C. albicans CaCi-2 (fluconazole-resistant clinical isolate) + fluconazole, Alamar Blue growth, 48 h | growth inhibition, % (concentration not given with the values) | 0.57% of 300,000 active | AID 1979;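 active = growth inhibition above about 58% in most replicates, limit read from the data, passing the limit was not always enough; inconclusive = exactly half the replicates above a set limit; inactive = most replicates below a set limit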;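 also: all wells also contain fluconazole at 8 µg/ml as a sub-toxic cotreatment; 0% = median of DMSO wells and 100% = median of geldanamycin control wells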
MPTP block – inhibitors of mitochondrial permeability transition pore | isolated mouse mitochondria, Ca2+ swelling absorbance, 30 min | inhibition, % at 10 µM | 1.4% of 360,000 active;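 active = inhibition of 50% or more, scaled per plate between neutral and stimulator controls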;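 also: 0% = DMSO wells given calcium and 100% = 1 mM EGTA wells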
Numbers without * were called inactive; ? = inconclusive; · = no result shown. Only some compounds are listed: those with a hit (about 5.4% of all), similar ones and a draw of the others.

SMILES	Beta apoptosis	SKKanGAS inh	Mdm2-MdmX inh	CSC inhib	Calb FLC	MPTP block
O=C(Oc1cccc(Nc2ncnc3ccccc23)c1)c1ccccc1Cl	18	61*	46	0	9	2
O=C(Nc1ccc(Cl)cn1)c1cccc(OCc2ccccc2)c1	-1	0	14	64	11	-1
Cc1ccc(CN(c2ccc(C(=O)N3CCCC3)cc2)S(C)(=O)=O)cc1	-18	67*	21	3	-1	-1
O=c1cc(N2CCCCC2)c(-c2ccccc2)nn1Cc1cccc(Cl)c1	·	52*	-15	88*	-1	2
CN(CC(=O)Nc1ccc(Cl)c(Cl)c1)CC(=O)Nc1ccc2c(c1)OCO2	1	·	2	80*	·	3
CCCCN(CC)CCNC(=O)c1cn(C)c(=O)c2c1c1ccccc1n2C	-5	3	14	-6	-5	-1
Cc1nn2c(N3CCN(C(=O)c4ccco4)CC3)cc(C(C)(C)C)nc2c1-c1ccccc1	-5	62*	49	12	2	·
Cc1ccc(-n2ncc3c(NCCCn4ccnc4)ncnc32)c(C)c1	-4	-1	27	2	-2	0
CCn1c2ccccc2c2cc(NC(=O)CN(C)CC(=O)Nc3ccc(N4CCOCC4)cc3)ccc21	2	-4	-23	80*	6	-1
N#CCCN(Cc1ccccc1)C(C(=O)NC1CCCCC1)C1CC1 (configuration not stated)	·	·	·	·	·	0
COc1cnc(-c2ccccn2)nc1Oc1ccc(F)cc1F	-6	5	10	-2	-10	-1
COc1ccc(OC)c(NC(=O)C2CCCN(S(=O)(=O)c3cccc4nonc34)C2)c1 (configuration not stated)	-4	0	24	5	-5	0
COc1ccc(CCNc2cc(N3CCN(C(=O)c4ccc(C)cc4)CC3)ccc2[N+](=O)[O-])cc1OC	90*	0	28	17	-7	·
COc1cccc(/C=C(/C(=O)OCC(=O)NC2CCCC(C)C2C)c2ccccc2)c1 (configuration not stated)	1	65*	·	37	-1	10
COc1ccc(CNC(=O)CSCc2cccc(Cl)c2)cc1	-2	-9	-16	0	-4	0
O=C(O)c1ccccc1-c1ccccc1C(=O)Nc1cccc(-c2nc3ccccc3o2)c1	-4	-10	4	-17	89*	-1
Cc1ccc(S(=O)(=O)N(CC(=O)NC2CC2)c2ccc(C)c(Cl)c2)cc1	2	-10	2	-7	·	-2
COc1ccc(-c2n[nH]c(C)c2-c2cscn2)c(O)c1	-3	1	4	-6	-6	0
C=CCNC(=O)C1CC(=O)N(c2ccc(OCC(=O)Nc3cccc(OC)c3)cc2)C1 (configuration not stated)	4	4	3	-3	12	0
Cc1ccc(S(=O)(=O)n2nc(C)cc2C)cc1	0	-5	5	-9	13	-3
O=C(CCC1CCCC1)Nc1ccc(C(=O)NCc2cccnc2)cc1	100*	-3	6	?	-4	2
S=C(NCCc1ccccc1)Nc1ccc(Nc2ccccc2)cc1	92*	-5	42	20	31	1
O=C(CN(Cc1ccco1)Cc1ccco1)Nc1cc(S(=O)(=O)N2CCCCC2)ccc1Cl	101*	·	41	·	·	0
CCn1nc(NC(=O)c2ccncc2)c2cc3cc(C)ccc3nc21	1	91*	-11	-7	-7	1
CC1=NN(c2nc(-c3ccc(C#N)cc3)cs2)C(=O)C1	0	-14	7	1	41	·
SMILES	Beta apoptosis	SKKanGAS inh	Mdm2-MdmX inh	CSC inhib	Calb FLC	MPTP block
O=C(/C=C/c1cccc([N+](=O)[O-])c1)c1ccc([N+](=O)[O-])o1	133*	86*	·	42	2	-2
Cc1nnc(SCC2=C(C(=O)O)N3C(=O)C(NC(=O)c4cc(F)c(F)cc4Cl)C3SC2)s1 (configuration not stated)	5	109*	-1	-3	27	-3
Cc1ccc(C(C)C)c(OCc2ccc(C(=O)N/N=C/c3ccc(C(=O)O)cc3)cc2)c1	-18	42	39	17	2	33
CC(C)=CCc1c(O)cc2c(=O)c3ccc(O)cc3oc2c1O	-2	16	-57	83*	1	3
O=C(Oc1ccc(F)cc1)c1ccc2c(=O)n3c(nc2c1)CCC3	-8	16	2	-4	2	1
C(=N\c1nc2ccccc2[nH]1)/c1cccs1	-2	·	-4	-5	12	-2
C=C(C)c1cccc(C(C)(C)NC(=O)Nc2ccc(C(N)=O)cc2)c1	-10	-9	18	-5	83*	4
C#CCN1C(=O)S/C(=C\c2ccc(-c3ccc(Cl)c(C(=O)O)c3)o2)C1=O	·	68*	-22	·	4	0
CCN(c1ccc(OC)cc1)S(=O)(=O)c1nnc(NC(=O)c2ccccc2Cl)s1	5	50*	-24	21	9	1
O=c1[nH]c(CSc2ncnc3sccc23)nc2ccccc12	-5	67*	5	5	-10	0
O=[N+]([O-])c1cc(Br)cc(/C=N/n2cnnc2)c1O	-1	-12	46	10	14	0
COc1ccc(C)cc1N(CC(=O)NC1CCCC1)C(=O)CCC(=O)Nc1nc(C)cs1	-5	-2	-17	-7	1	-1
COc1ccccc1N1CCN(S(=O)(=O)CCNC(=O)c2cccc(F)c2)CC1	3	-1	19	-8	7	-1
CNC(=O)N(O)C1N(NC(=O)Nc2cccc3ccccc23)C(=S)SC1(C)C (configuration not stated)	18	0	-1	23	4	-2
CNCc1ccccc1Sc1cccc(O)c1	-3	1	-6	·	-5	7
COC(=O)C(NS(=O)(=O)c1ccc(NC(C)=O)cc1)C(C)C (configuration not stated)	-4	-7	7	10	6	-1
CC(C)(C)c1nc2scc(-c3ccc(Cl)cc3)c2c(=O)o1	-2	19	-16	5	-1	-1
Oc1ccc(/C=N/Nc2nc(-c3cccnc3)nc3ccccc23)c(O)c1	21	8	33	16	?	9
Nc1nnnn1/N=C/c1cccc(Oc2ccccc2)c1	-14	-16	26	-13	78*	-1
C=C(C)[C@@H]1CCC2(C(=O)O)CC[C@]3(C)[C@H](CC[C@@H]4[C@@]5(C)CCC(=O)C(C)(C)[C@@H]5CC[C@]43C)[C@@H]12 (some centres not stated)	-2	104*	36	0	3	11
c1nc(N2CCOCC2)c2[nH]cnc2n1	·	2	-3	-9	-4	1
